The results in this text go back to PubChem BioAssay (NCATS).

Results filed as inconclusive are left out. A call without a number means that no potency is given here. The source made the active and inactive calls. Calls come from the whole dose curve; as a rule, active = well fitted curve in the direction sought with a large enough effect; inconclusive = small, poorly fitted or top-dose-only effect, or another doubt; inactive = no such curve, though single readings can be large; an effect the other way counts as inactive or inconclusive.

Assay [1] deals with Aldehyde dehydrogenase, mitochondrial (Homo sapiens) (UniProt P05091). As to the kind of experiment: qHTS for Inhibitors of the Aldehyde Dehydrogenase Family (ALDH2) Primary screen (AID 2061308). Note: nearly all actives have a fitted effect of over 55% in size. For orientation: In qHTS, concentration-response curves come from the screen itself.
The target in assay [2] is Retinaldehyde dehydrogenase 3 (Homo sapiens) (UniProt P47895). Description: qHTS for Inhibitors of the Aldehyde Dehydrogenase Family (ALDH1A3) Confirmatory screens (AID 2061311). Note: nearly all actives have a fitted effect of over 60% in size.
Assay [3] concerns the target Retinal dehydrogenase 2 (Homo sapiens) (UniProt O94788). As to the kind of experiment: qHTS for Inhibitors of the Aldehyde Dehydrogenase Family (ALDH1A2) Confirmation screens (AID 2061314). Note: nearly all actives have a fitted effect of over 65% in size.
Potency is the fitted concentration of half-maximal effect.

In the case of `Fc1cc(Nc2nc(-c3ccncc3)nc3ccccc23)ccc1OC(F)(F)F`, in assay [1], the Potency entry was “inactive”.

Take `O=S(=O)(Nc1cccc2cccnc12)c1ccccc1O`: the Potency result in assay [1] was “inactive”.

As to `C=C1/C(=C/C=C2\CCC[C@]3(C)[C@@H]([C@H](C)/C=C/[C@@H](C)C(C)C)CC[C@@H]23)C[C@@H](O)C[C@@H]1O`, in assay [1], the Potency result is “inactive”.

As for `Cc1ccc(S(=O)(=O)Nc2cccc3cccnc23)c([N+](=O)[O-])c1`, the Potency entry in assay [1] is “inactive”.

Take `Cc1ccc(S(=O)(=O)Nc2cnccc2C(=O)Nc2ccc(N3CCOCC3)cc2)cc1`: in assay [1], the Potency result is “inactive”. For the same compound, the Potency in assay [2] is 4 µM (active); in assay [3], 6.34 µM (active).

On to `CC(C)N1CCc2c(sc(NC(=O)c3ccccc3)c2-c2nc3ccccc3s2)C1`, for which, in assay [1], the Potency was 22.4 µM (active). In assay [2], the Potency result was “inactive”.

On to `C=C1CC[C@@H]2[C@](C)(CO)[C@H](O[C@@H]3O[C@H](CO)[C@@H](O)[C@H](O)[C@H]3O)CC[C@@]2(C)[C@@H]1C/C=C1/C(=O)OC[C@H]1O`, for which the Potency result in assay [1] was “inactive”.

`O=C(O)c1ccc(O)c2ncc(NCC3CCCN(CCc4ccccc4)C3)cc12` (centres undefined): in assay [1], the Potency result is “inactive”.

In the case of `Oc1ccc(/C=C/c2ccccc2)c2cccnc12`, the Potency result in assay [1] is “inactive”. The Potency in assay [2] was 14.2 µM (active).

For `CS(=O)(=O)c1cccc(-c2csc(N3CCC(C(N)=O)CC3)n2)c1`, in assay [1], the Potency entry was “inactive”.

With `Cc1ccnc(NC(=S)N2CCN(c3cccc(C(F)(F)F)n3)CC2)c1`, the Potency result in assay [1] is “inactive”.

As for `Oc1ccc(COCc2ccc(F)cc2)c2cccnc12`, the Potency entry in assay [1] was “inactive”. Moreover, in assay [2], the Potency was 10.1 µM (active).

`O=C(Nc1ccccc1C(=O)O)c1ccccc1`: in assay [1], the Potency entry was “inactive”.

In the case of `C=C1/C(=C/C=C2\CCC[C@@]3(C)C2CCC3[C@H](C)/C=C/[C@@H](O)C2CC2)C[C@@H](O)C[C@@H]1O` (some centres undefined), the Potency entry in assay [1] is “inactive”.
